Drawing on PubChem BioAssay, this text covers z-score for eleven compounds.

Activity calls are given as the source filed them.

A short description of assay [1]: A549 cell viability effects, profiling panel, calcein-AM fluorescence, 48 h, basal (AID 1162). The settings on record: higher = more signal.
Assay [2] is described as follows: adipocyte viability effects, profiling panel, cell-based, 3T3-L1 adipocytes, calcein-AM fluorescence, 48 h, basal (AID 1163). The settings on record: 3T3-L1 adipocytes viability, higher = more signal.
A short description of assay [3]: HepG2 cell viability effects, profiling panel, calcein-AM fluorescence, 48 h, basal (AID 1164). The settings on record: higher = more signal.
Assay [4] in a line: MM1S cell viability effects, profiling panel, calcein-AM fluorescence, 48 h, basal (AID 1165).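 Note: viability of MM1S multiple myeloma cells under basal unstimulated conditions.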 As to conditions: higher = more signal.
A short description of assay [5]: basal RPMI8226 viability, no added stimulus, profiling panel, cell-based, calcein-AM fluorescence, 48 h, PK04 Diversity Set (AID 1166).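 Note: cells grown under basal conditions without added stimulus.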 As to conditions: RPMI8226 myeloma viability, higher = more signal.
A short description of assay [6]: basal HepG2 mitochondrial membrane potential changes, profiling panel, cell-based, JC-1 fluorescence, 24 h, 100 nL compound (AID 1167). As to conditions: higher = more signal.
Assay [7] can be described thus: basal 3T3-L1 adipocyte mitochondrial potential changes, profiling panel, cell-based, JC-1 fluorescence, 3T3-L1 adipocytes, 24 h, 100 nL compound (AID 1168). As to conditions: JC-1 mitochondrial fluorescence, higher = more signal, called active from +8 up or from −8 down.
Assay [8] in a line: basal RPMI8226 mitochondrial membrane potential changes, profiling panel, cell-based, JC-1 fluorescence, 24 h, 100 nL compound (AID 1169). The settings on record: RPMI8226 myeloma, JC-1 mitochondrial potential fluorescence, higher = more signal.
A short description of assay [9]: basal MM1S mitochondrial membrane potential changes, profiling panel, cell-based, JC-1 fluorescence, 24 h, 100 nL compound (AID 1170). The settings on record: higher = more signal.
Assay [10] can be described thus: A549 lung cancer cell viability effects, profiling panel, resazurin fluorescence, 24 h, PK04 Diversity Set (AID 1171). The settings on record: higher = more signal, called active from +8 up or from −8 down. Background: Resazurin is reduced to fluorescent resorufin, in cell work by metabolically active cells.
Note: test concentration not given here.

Take `C=C[C@@H](CO)N(Cc1ccc(OC)cc1)S(=O)(=O)c1ccc(Br)cc1`: the z-score in [1] is 1.49; in assay [2], 0.773; in assay [3], 0.349; in assay [4], 1.39; in [5], 0.613; in assay [6], 0.622. For the same compound, the z-score in assay [7] was 2.05 (inactive); in assay [8], 0.359; in assay [9] it was -0.159; in [10] it was 1.23 (inactive).
Turning to `CN(C)c1ccc(C(O)C2C=CC3C(=O)NC(=O)C3N2Nc2ccccn2)cc1` (stereo not given), the z-score in assay [1] is -0.8; in assay [2], -0.358; in assay [3] it was -0.331; in assay [4] it was -0.286; in assay [5], -0.333; in assay [6] it was -1.21. Besides, the z-score in assay [7] was -0.339 (inactive); in [8], -0.492; in assay [9], 0.468; in [10] it was -0.348 (inactive).
In the case of `CCOC(=O)C1=C[C@@H](C(C)C)N(S(=O)(=O)c2ccc(C)cc2)[C@H]1c1ccc(C(F)(F)F)cc1`, the z-score in assay [1] was -0.731; in [2], -0.448; in [3], -1.53; in [4], -2.91; in assay [5], -1.65; in assay [6], 3.7. For the same compound, the z-score in assay [7] was -0.216 (inactive); in [8] it was -0.208; in [9] it was -0.446; in [10], 0.793 (inactive).
With `NCCCCCNC(=O)[C@H]1C[C@H]2C(=O)N3CCC[C@H]3C(=O)N2[C@H]1c1cccc(OCCO)c1`, the z-score in assay [1] is -0.173; in assay [2], 0.101; in [3], -0.816; in [4], -1.53; in [5], -0.881; in assay [6], 0.37. In addition, the z-score was 0.13 (inactive) in [7], 0.113 in [8], -0.503 in assay [9] and -0.845 (inactive) in assay [10].
Take `O=C1C2C=CC(C(O)c3cccc(O)c3)N(Nc3ccc([N+](=O)[O-])cc3)C2C(=O)N1c1ccccc1` (stereo not given): the z-score in assay [1] is -0.505; in assay [2], -0.55; in assay [3], -0.0586; in [4] it was -0.0899; in assay [5], 0.45; in [6], -2.01. Besides, the z-score is -1.78 (inactive) in assay [7], -0.217 in assay [8], -1.25 in assay [9] and 0.014 (inactive) in assay [10].
Consider `C=CCNC(=O)[C@@H]1[C@H]2C(=O)O[C@H](c3ccccc3)[C@H](c3ccccc3)N2[C@H](c2ccccc2OCCO)[C@@]12C(=O)Nc1ccc(C#CCC(C(=O)OC)C(=O)OC)cc12`, for which the z-score in [1] is -0.423; in assay [2], -0.695; in [3], -0.852; in assay [4] it was -3.28; in [5], -4.17; in assay [6], -1.4. In addition, the z-score in [7] is 2.37 (inactive); in assay [8], -0.941; in [9], -1.96; in [10], -1.3 (inactive).
As to `CCCC=C(CCC)[C@@H](NP(=O)(c1ccccc1)c1ccccc1)c1ccc(-c2ccccc2)cc1`, the z-score in assay [1] was -1.51; in assay [2] it was -0.933; in assay [3] it was -1.47; in [4] it was -1.67; in assay [5], -2.96; in assay [6], -4.76. Further, the z-score is 0.74 (inactive) in [7], -0.343 in assay [8], -2.36 in [9] and 0.647 (inactive) in assay [10].
With `CCCC[C@@H](O)C1=C(COC)C[C@H]2C(=O)N(C)C(=O)[C@H]2[C@H]1CO`, the z-score in assay [1] is 1.28; in [2], 1.13; in assay [3] it was 1.48; in [4], -0.211; in [5], 0.536; in assay [6], 1.23. Moreover, the z-score in [7] is -0.987 (inactive); in assay [8] it was 0.335; in assay [9], -1.98; in assay [10], 0.368 (inactive).
For `CC(C)(C)OC(=O)COc1cccc(C(=O)CCN2CCOCC2)c1`, the z-score was 1.06 in assay [1]; 0.477 in assay [2]; -0.0751 in assay [3]; -3.27 in [4]; -4.4 in assay [5]; -1.01 in assay [6]. The z-score is -0.0351 (inactive) in [7], -0.885 in assay [8], -2.04 in assay [9] and 1.5 (inactive) in assay [10].
`COc1ccc(C#Cc2ccc3c(c2)[C@]2(C(=O)N3)[C@H](c3ccc(OCCO)cc3)N3[C@H](c4ccccc4)[C@H](c4ccccc4)OC(=O)[C@H]3[C@@H]2C(=O)NC[C@H](O)c2ccccc2)cc1`: the z-score in assay [1] is 0.357; in assay [2], -0.177; in [3] it was 1.08; in [4], 0.373; in assay [5], -1.46; in [6], -1.04. Moreover, the z-score in [7] was 4.7 (inactive); in assay [8], -0.808; in [9] it was -1.4; in [10], 0.0652 (inactive).
Take `C=CCNC(=O)[C@@H]1[C@H]2C(=O)O[C@H](c3ccccc3)[C@H](c3ccccc3)N2[C@H](c2ccccc2OCCO)[C@@]12C(=O)Nc1ccc(C#CCCO)cc12`: the z-score in assay [1] was -0.368; in assay [2], 0.953; in assay [3], 0.151; in [4], -0.66; in assay [5] it was -0.485; in assay [6], -0.699. Also, the z-score in assay [7] was 0.959 (inactive); in assay [8] it was -0.435; in assay [9] it was -0.608; in assay [10], 0.322 (inactive).
